Seven compounds from PubChem BioAssay (Tox21) can be followed below.

Inconclusive results are not listed. The source made the active and inactive calls. Unless noted, calls follow the shape of the full dose curve.

Experiment [1] can be described thus: Nuclear factor erythroid 2-related factor 2/antioxidant responsive element (Nrf2/ARE) small molecule agonists: qHTS cell viability counter screen in human keratinocytes (AID 1919968; active = well fitted curve in the direction sought with a large enough effect in the repeat runs; an effect the other way counts as inactive or inconclusive; also: nearly all actives have a fitted effect of over 55% in size; also: potency is read from the fitted curve at half-maximal effect). The procedure, abridged:
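CellTiter-Fluor fluorescence, read 1 h after reagent, gave viability in the same wells as the ARE-luciferase assay. KeratinoSens cells (1,500/well) had 23 h compound exposure at 37 C/5% CO2 following 5 h plating.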

The target in experiment [2] is Gonadotropin-releasing hormone receptor (Homo sapiens) (UniProt P30968). Put plainly: Human gonadotropin-releasing hormone receptor (GnRHR) small molecule agonists, calcium flux assay in GnRHR-HEK293 cells (AID 1920063). Also: nearly all actives have a fitted effect of over 35% in size. The procedure, abridged: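 Agonist mode: compounds at 15 concentrations, in triplicate, went onto calcium dye-loaded GnRHR-HEK293 cells. Intracellular calcium was then followed as 480/540 nm fluorescence at 1 s intervals over 3 min.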
On the technique in general: A change in cytosolic calcium serves as a functional read-out for many receptors and channels.

For experiment [3], the target named is KiSS-1 receptor (Homo sapiens) (UniProt Q969F8). Briefly: Human kisspeptin (KISS1R) small molecule agonists, calcium flux assay in KISS1R-HEK293 cells (AID 1920064; active = well fitted curve in the direction sought with a large enough effect in the repeat runs; an effect the other way counts as inactive or inconclusive). The procedure, abridged: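 Agonist mode: intracellular calcium rise tracked at 1 s intervals over 3 min (480/540 nm) immediately after compound addition to dye-loaded KISS1R-HEK293 stable cells. Each compound tested at 15 concentrations in triplicate.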

Experiment [4] is described as follows: G protein-coupled receptor (GPCR) small molecule agonists, calcium flux assay: HEK293 wild type cell line counter screen (AID 1920065). The procedure, abridged:
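Calcium flux counter screen: compound added in agonist mode at 15 concentrations in triplicate to dye-loaded parental HEK293 cells. Fluorescence (480/540) read kinetically for 3 min; ATP served as positive control.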

Experiment [5] in a line: p53 small molecule agonists, cell-based qHTS assay with human liver microsomes (AID 1963577).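 Also: p53 response element beta-lactamase reporter cells with liver microsomes plus NADPH.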 The gist of the method: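 With metabolic activation: human liver microsomes (0.5 mg/mL final) plus NADPH (0.5 mg/mL final) added alongside compounds to p53RE-bla cells; 16 h 37 C exposure; beta-lactamase read by LiveBLAzer fluorescence.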
(In general: qHTS replaces the single test concentration by a dilution series.)

The nature of experiment [6]: p53 small molecule agonists, cell-based qHTS assay with rat liver microsomes (AID 1963578). The gist of the method: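 Metabolic activation by rat liver microsomes and NADPH, each 0.5 mg/mL final, added right after compounds to p53RE-bla reporter cells (4,000/well, plated 5 h earlier). 16 h at 37 C, then LiveBLAzer substrate for 2 h at room temperature in the dark; fluorescence read-out.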

Experiment [7] in a line: p53 small molecule agonists, cell-based qHTS assay with human liver microsomes: qHTS cell viability counter screen (AID 1963579). Also: nearly all actives have a fitted effect of over 45% in size. Also: potency is read from the fitted curve at half-maximal effect. The procedure, abridged: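 Metabolic activation used human liver microsomes and NADPH, both 0.5 mg/mL final, over 16 hours at 37 C on p53RE-bla cells (4,000/well). Cytotoxicity measured by CellTiter-Glo luminescence, 30 min at room temperature.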

The nature of experiment [8]: p53 small molecule agonists, cell-based qHTS assay with rat liver microsomes: qHTS cell viability counter screen (AID 1963580). Also: nearly all actives have a fitted effect of over 45% in size. The procedure, abridged:
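Cytotoxicity counter screen: intracellular ATP read by CellTiter-Glo luminescence in the p53 reporter wells. HCT-116 p53RE-bla cells were treated for 16 h at 37 C alongside rat liver microsomes and NADPH, each 0.5 mg/mL final.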

Experiment [9] is described as follows: p53 small molecule agonists, cell-based qHTS assay (AID 1963582; active = well fitted activation curve with a large enough effect in the signal ratio in the repeat runs, not every such curve was filed as active; the % refers to the signal ratio). The procedure, abridged: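 Read-out is beta-lactamase FRET fluorescence after 2 h at room temperature with LiveBLAzer B/G substrate. p53 response element-bla cells were treated 16 h at 37 C with compounds in DMSO, added 5 h after seeding.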
Experiment [10] is described as follows: cAMP Responsive Elements (CRE) small molecule agonists, cell-based qHTS assay (AID 1963590). The procedure, abridged:
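Agonist mode: compound added to CRE-bla HEK 293T cells (2,000/well, 18 h after plating) for 3 h at 37 C/5% CO2. Reporter activity detected via FRET beta-lactamase substrate, 2 h room-temperature loading.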

Experiment [11] can be described thus: cAMP Responsive Elements (CRE) small molecule antagonists, cell-based qHTS assay (AID 1963591; active = well fitted inhibition curve with a large enough effect in the signal ratio in the repeat runs, not every such curve was filed as active; the % refers to the signal ratio; also: potency is read from the fitted curve at half-maximal effect). The procedure, abridged: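 Antagonist mode: compounds are added alongside the adenylyl cyclase activator NKH477 (0.25 uM final) to CRE-bla HEK293T cells for 3 h. LiveBLAzer FRET substrate, 2 h at room temperature, reports bla expression.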
In experiment [12] the target is D(2) dopamine receptor (Homo sapiens) (UniProt P14416). Put plainly: Dopamine D2 receptor (DRD2) small molecule agonists, cell-based qHTS assay (AID 1963594). Also: nearly all actives have a fitted effect of over 35% in size. The procedure, abridged: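 cAMP accumulation in DRD2-HEK293 cells measured by HTRF after 1 h detection; compounds added 10 min before NKH477 (200nM […]) forskolin-analogue stimulation, 30 min at room temperature, with Ro20-1724 present at 0.1 mM final.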

For experiment [13] the target is unchanged. Briefly: Dopamine D2 receptor (DRD2) small molecule antagonists, cell-based qHTS assay (AID 1963595; active = well fitted inhibition curve with a large enough effect in the signal ratio in the repeat runs, with a control signal flat; the % refers to the signal ratio). The gist of the method: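 Antagonist mode in DRD2-HEK293 cells: after compound addition with 0.1 mM Ro20-1724, cells received quinpirole (12 nM) and NKH477 (200 nM) for 30 min at room temperature; HTRF cAMP read after 1 h detection.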
Experiment [14] in a line: p53 small molecule agonists, cell-based qHTS assay: qHTS cell viability counter screen (AID 1963581). Also: nearly all actives have a fitted effect of over 45% in size. The procedure, abridged:
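Counter screen read by CellTiter-Glo luminescence (ATP content, 30 min at room temperature), run in the same wells as the beta-lactamase reporter read. HCT-116 p53RE-bla cells saw compounds for 16 h at 37 C.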

Experiment [15] deals with 5-hydroxytryptamine receptor 2A (Homo sapiens) (UniProt P28223). Put plainly: 5-hydroxytryptamine receptor 2A (HTR2A) small molecule antagonists, cell-based qHTS assay (AID 1963586). Also: nearly all actives have a fitted effect of over 45% in size. Also: potency is read from the fitted curve at half-maximal effect. The procedure, abridged:
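CHO cells stably expressing human HTR2A were plated for 18 h at 37 C, then loaded with calcium dye for 1 h. Compounds were preincubated 5 min at room temperature before DOI (4 nM solution) was added. Kinetic fluorescence was read for 3 min.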

Experiment [16] shares this target. Briefly: 5-hydroxytryptamine receptor 2A (HTR2A) small molecule agonists, cell-based qHTS assay (AID 1963587). Also: nearly all actives have a fitted effect of over 30% in size. The gist of the method: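 Kinetic calcium-flux fluorescence (2 min, 1 sec intervals) after compound addition in agonist mode. HTR2A-CHO cells were cultured 18 h, then dye-loaded 1 h at 37 C.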
The target in experiment [17] is Muscarinic acetylcholine receptor M1 (Homo sapiens) (UniProt P11229). Briefly: Cholinergic receptor muscarinic 1 (CHRM1) small molecule antagonists, cell-based qHTS assay (AID 1963588). Also: nearly all actives have a fitted effect of over 40% in size. The procedure, abridged: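 Compounds were tested at 15 concentrations in three independent runs. Dye-loaded CHRM1-CHO cells were exposed 5 min at room temperature before stimulation by acetylcholine added at 50nM. Intracellular calcium was read kinetically on FDSS for 3 min.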

For experiment [18] the target is unchanged. Put plainly: Cholinergic receptor muscarinic 1 (CHRM1) small molecule agonists, cell-based qHTS assay (AID 1963589). Also: nearly all actives have a fitted effect of over 35% in size. The gist of the method: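 Agonist-mode calcium-flux screen: compounds at 15 concentrations, three independent runs, were pin-transferred onto dye-loaded human CHRM1-CHO cells. Fluorescence was then recorded kinetically every second over minutes.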

Experiment [19] addresses Beta-2 adrenergic receptor (Homo sapiens) (UniProt P07550). Put plainly: Adrenergic beta2 receptor (ADRB2) small molecule antagonists, cell-based qHTS assay (AID 1963592). Also: series mostly up to about 92 µM; nearly all actives have a fitted effect of over 50% in size. The procedure, abridged: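 Assay format: CHO-ADRB2 cells, 18-20hr seeding at 37C/5% CO2, then compound plus 1nM isoproterenol agonist mix for 0.5hr RT. Homogeneous time-resolved fluorescence cAMP detection after 1hr, expressed as 665/615 nm ratio.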

Experiment [20] has the same target. Briefly: Adrenergic beta2 receptor (ADRB2) small molecule agonists, cell-based qHTS assay (AID 1963593).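 Also: CHO cells stably overexpressing human ADRB2.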 The procedure, abridged: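 CHO cells stably over-expressing ADRB2 were plated overnight at 37C, then dosed with compounds plus a stimulation mix containing 100uM IBMX and 25uM Ro-20-1724 for 0.5hr at room temperature. cAMP was measured by HTRF competition, 1hr.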

Chain of Muscarinic acetylcholine receptor M1 (Homo sapiens) (P11229 whole entry, looked up): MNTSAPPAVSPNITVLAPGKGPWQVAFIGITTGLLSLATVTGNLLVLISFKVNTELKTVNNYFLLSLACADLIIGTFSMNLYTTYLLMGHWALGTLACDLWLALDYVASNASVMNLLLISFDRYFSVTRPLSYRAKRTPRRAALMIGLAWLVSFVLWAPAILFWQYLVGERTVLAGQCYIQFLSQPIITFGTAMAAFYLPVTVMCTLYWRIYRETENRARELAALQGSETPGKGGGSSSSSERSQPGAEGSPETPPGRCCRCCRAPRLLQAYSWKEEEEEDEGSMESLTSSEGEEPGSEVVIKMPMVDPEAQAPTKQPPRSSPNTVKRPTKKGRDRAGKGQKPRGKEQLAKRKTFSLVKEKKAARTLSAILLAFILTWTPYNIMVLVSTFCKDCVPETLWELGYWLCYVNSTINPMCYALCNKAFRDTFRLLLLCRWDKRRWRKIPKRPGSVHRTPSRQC
Chain of D(2) dopamine receptor (Homo sapiens) (P14416 whole entry, looked up): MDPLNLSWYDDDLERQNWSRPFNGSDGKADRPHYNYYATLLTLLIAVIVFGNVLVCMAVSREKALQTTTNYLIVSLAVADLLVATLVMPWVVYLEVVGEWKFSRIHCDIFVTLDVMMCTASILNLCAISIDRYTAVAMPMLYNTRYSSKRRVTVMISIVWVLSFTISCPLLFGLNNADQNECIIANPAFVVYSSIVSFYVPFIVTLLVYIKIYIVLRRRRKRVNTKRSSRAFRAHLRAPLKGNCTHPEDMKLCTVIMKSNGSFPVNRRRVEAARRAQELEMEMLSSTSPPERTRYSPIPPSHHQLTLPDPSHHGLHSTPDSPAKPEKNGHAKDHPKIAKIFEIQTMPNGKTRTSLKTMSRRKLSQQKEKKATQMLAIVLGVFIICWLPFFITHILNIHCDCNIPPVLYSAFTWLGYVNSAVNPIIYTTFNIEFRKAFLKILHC
Chain of Beta-2 adrenergic receptor (Homo sapiens) (P07550 whole entry, looked up): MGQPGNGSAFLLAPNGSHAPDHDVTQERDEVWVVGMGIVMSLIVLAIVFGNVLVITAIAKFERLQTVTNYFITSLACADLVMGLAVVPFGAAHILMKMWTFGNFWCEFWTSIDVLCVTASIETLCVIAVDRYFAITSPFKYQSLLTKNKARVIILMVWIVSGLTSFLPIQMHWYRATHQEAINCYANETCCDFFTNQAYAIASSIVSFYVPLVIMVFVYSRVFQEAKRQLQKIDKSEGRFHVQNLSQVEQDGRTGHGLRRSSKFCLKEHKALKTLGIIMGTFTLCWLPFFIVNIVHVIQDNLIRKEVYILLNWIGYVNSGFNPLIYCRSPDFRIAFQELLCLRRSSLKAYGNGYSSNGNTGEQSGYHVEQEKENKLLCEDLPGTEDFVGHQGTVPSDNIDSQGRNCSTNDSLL
Chain of Gonadotropin-releasing hormone receptor (Homo sapiens) (P30968 whole entry, looked up): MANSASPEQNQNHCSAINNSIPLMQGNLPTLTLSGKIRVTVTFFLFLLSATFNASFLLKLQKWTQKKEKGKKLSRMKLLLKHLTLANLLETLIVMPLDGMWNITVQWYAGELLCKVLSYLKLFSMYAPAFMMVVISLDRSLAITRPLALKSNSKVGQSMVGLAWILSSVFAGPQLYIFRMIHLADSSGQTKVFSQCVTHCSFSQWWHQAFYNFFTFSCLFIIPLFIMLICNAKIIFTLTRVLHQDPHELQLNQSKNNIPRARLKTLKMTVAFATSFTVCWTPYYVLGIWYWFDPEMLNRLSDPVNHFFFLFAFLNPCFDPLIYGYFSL
Chain of 5-hydroxytryptamine receptor 2A (Homo sapiens) (P28223 whole entry, looked up): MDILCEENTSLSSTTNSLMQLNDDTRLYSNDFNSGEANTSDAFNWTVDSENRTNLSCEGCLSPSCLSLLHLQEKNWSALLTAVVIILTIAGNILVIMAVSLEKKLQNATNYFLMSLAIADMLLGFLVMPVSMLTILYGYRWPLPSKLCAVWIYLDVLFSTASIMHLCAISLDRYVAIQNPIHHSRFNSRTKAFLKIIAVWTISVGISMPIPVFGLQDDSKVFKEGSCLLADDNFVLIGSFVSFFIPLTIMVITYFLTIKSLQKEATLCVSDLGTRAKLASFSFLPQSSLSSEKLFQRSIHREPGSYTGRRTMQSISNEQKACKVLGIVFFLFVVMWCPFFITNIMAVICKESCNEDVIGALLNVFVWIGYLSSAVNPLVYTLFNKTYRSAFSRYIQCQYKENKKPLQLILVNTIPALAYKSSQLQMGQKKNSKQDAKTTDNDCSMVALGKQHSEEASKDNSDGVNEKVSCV
Chain of KiSS-1 receptor (Homo sapiens) (Q969F8 whole entry, looked up): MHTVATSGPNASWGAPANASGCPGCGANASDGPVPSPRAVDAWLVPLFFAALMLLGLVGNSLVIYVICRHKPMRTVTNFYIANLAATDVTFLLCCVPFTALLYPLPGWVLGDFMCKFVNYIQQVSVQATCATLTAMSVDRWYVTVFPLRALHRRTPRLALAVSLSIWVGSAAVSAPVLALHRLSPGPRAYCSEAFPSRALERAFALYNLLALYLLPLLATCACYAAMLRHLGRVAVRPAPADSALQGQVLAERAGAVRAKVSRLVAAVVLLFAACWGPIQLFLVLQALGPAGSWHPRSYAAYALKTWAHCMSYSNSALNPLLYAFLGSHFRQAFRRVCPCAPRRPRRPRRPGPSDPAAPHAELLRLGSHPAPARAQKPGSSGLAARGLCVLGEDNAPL

For `CCn1cc(C(=O)O)c(=O)c2cc(F)c(N3CCNCC3)nc21`, the Potency result in [1], in experiment [2], in experiment [5], in experiment [6], in [7] and in experiment [8] was “inactive” in each case. Further, the Potency entry in experiment [9], in experiment [10], in experiment [11], in experiment [12] and in experiment [13] was “inactive” throughout. Further, the outcome in experiment [3] and in [4] was inactive.
`O=CNNC=O`: the Potency result in [1], in experiment [2], in [5], in experiment [6], in [7] and in [14] was “inactive” throughout. Moreover, the Potency entry in experiment [9], in experiment [15], in experiment [16], in [17], in experiment [18] and in experiment [10] was “inactive” in each case. The Potency result in experiment [11], in [19], in [12] and in experiment [13] was “inactive” throughout. The result in experiment [3] and in experiment [4] was inactive.
Take `CCOc1ccc([N+](=O)[O-])cc1`: the Potency in experiment [1] is 62 µM (active); in experiment [7], 41.4 µM (active); in [11], 55.3 µM (active). Moreover, the Potency entry in experiment [2], in [5], in experiment [6], in experiment [15], in [17] and in [18] was “inactive” each time. Moreover, the Potency entry in experiment [10], in experiment [19] and in [12] was “inactive” in each case. Also, the result in experiment [3] and in [4] was inactive.
Regarding `c1ccc(C(O[C@H]2CCCN(CCc3ccc4c(c3)OCO4)C2)c2ccccc2)cc1`, the Potency result in experiment [1], in experiment [2], in experiment [5], in experiment [6], in experiment [7] and in [8] was “inactive” in each case. The Potency result in [10], in [12] and in [13] was “inactive” throughout. For the same compound, the outcome in experiment [3] and in [4] was inactive. The Potency in [15] is 9.18 µM (active).
`CC1(C)CC(N)CC(C)(C)N1`: the Potency result in experiment [1], in experiment [2], in experiment [5], in experiment [6], in [8] and in experiment [14] was “inactive” throughout. In addition, the Potency result in experiment [9], in experiment [15], in experiment [16], in experiment [17], in experiment [18] and in experiment [11] was “inactive” in each case. Also, the Potency entry in experiment [19], in experiment [12] and in experiment [13] was “inactive” each time. Moreover, the outcome in [3] and in experiment [4] was inactive.
`CCOC(=O)Cn1c(=O)sc2cccc(Cl)c21`: the Potency result in experiment [1], in [2], in experiment [5], in experiment [6], in experiment [8] and in experiment [14] was “inactive” in each case. In addition, the Potency entry in experiment [9], in [15], in experiment [16], in experiment [17], in experiment [18] and in experiment [10] was “inactive” in each case. Also, the Potency entry in experiment [19], in experiment [12] and in experiment [13] was “inactive” each time. In addition, the result in experiment [3] and in experiment [4] was inactive.
Consider `Oc1cccc2[nH]ccc12`, for which the Potency entry in experiment [1], in experiment [2], in experiment [5], in experiment [6], in experiment [8] and in [14] was “inactive” in each case. Moreover, the Potency entry in experiment [9], in experiment [15], in experiment [16], in experiment [17], in experiment [18] and in [11] was “inactive” each time. Besides, the Potency entry in experiment [20], in experiment [12] and in [13] was “inactive” throughout. Also, the outcome in experiment [3] and in experiment [4] was inactive.
